# Calb biofilm kill: kills Candida albicans biofilms | C. albicans biofilm + clotrimazole, Alamar Blue | inhibition, % at 6 µM | hit rate 0.14% among 85,000 | AID 834;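 active means inhibition above 20%; inactive means inhibition below 20%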;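 further: preformed 24 hr biofilms exposed to compound for 48 hr; 0% = biofilm without compound and 100% = blank killed by clotrimazole plus chlorhexidine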
# Mac1 fbg enh: increases human CD11b/CD18 adhesion to fibrinogen. P05107+P11215. K562 CD11b/CD18 adhesion to fibrinogen, ATPlite luminescence. activation, % at 10 µM. hit rate 0.07% among 93,000. AID 1499;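 active means 10 µM primary screen giving 50% or more activity, confirmed by 40% or more on retest at that dose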
# Mac1 fbg inh: inhibitors of human CD11b/CD18 binding to fibrinogen. hit rate 0.54% among 93,000. K562 CD11b/CD18 adhesion to fibrinogen, ATPlite luminescence; Mn2+ added to activate the integrin. inhibition, % at 10 µM. P05107+P11215;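 active means primary inhibition of 50% or more at 10 µM, then 40% or more on retest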
# PLK1 PBD inh: inhibitors of human Plk1 polo box domain binding; P53350; inhibition, %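 (tested at about 20 µM)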; hit rate 0.13% among 97,000; Plk1 PBD phosphopeptide binding, fluorescence polarization; AID 693; in the data active means inhibition above about 34%, passing the limit was not always enough
# Target sequence (P53350 whole entry, looked up, the tested form may be a part): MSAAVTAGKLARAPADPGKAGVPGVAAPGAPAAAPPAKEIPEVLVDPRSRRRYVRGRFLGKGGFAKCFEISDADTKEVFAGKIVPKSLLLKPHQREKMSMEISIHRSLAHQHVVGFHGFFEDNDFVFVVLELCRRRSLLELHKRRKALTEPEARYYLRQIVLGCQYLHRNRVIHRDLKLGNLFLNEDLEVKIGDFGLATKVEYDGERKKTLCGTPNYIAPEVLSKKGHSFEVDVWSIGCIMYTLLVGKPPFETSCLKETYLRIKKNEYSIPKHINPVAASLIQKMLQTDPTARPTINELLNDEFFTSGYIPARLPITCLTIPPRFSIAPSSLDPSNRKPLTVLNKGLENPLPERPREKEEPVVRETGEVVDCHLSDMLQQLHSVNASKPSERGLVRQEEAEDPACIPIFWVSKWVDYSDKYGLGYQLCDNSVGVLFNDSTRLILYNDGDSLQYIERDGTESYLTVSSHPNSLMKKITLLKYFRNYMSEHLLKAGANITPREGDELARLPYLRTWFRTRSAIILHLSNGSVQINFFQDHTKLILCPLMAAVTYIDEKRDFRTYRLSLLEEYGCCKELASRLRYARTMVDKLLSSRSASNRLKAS
# PLK1 inh: inhibitors of human PLK1 kinase | P53350 | hit rate 0.53% among 97,000 | recombinant PLK1 kinase, TR-FRET peptide phosphorylation | inhibition, % at 10 µM | AID 619;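 active means inhibition of 50% or more in the single-concentration screen; inactive means inhibition below 50%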;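 further: 0% = DMSO max control and 100% = H-89 dihydrochloride min control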
# * marks the source's active call; other numbers are inactive results; x = no result given. Shown are actives, neighbours in structure and some others; about 1.1% of the full set was active somewhere.
SMILES,Calb biofilm kill,Mac1 fbg enh,Mac1 fbg inh,PLK1 PBD inh,PLK1 inh
COCCn1c(C)cc(C2=NNC(=Nc3ccc(OC)cc3)SC2)c1C,-1,81*,23,-37,-3
CCN1CCN(CC(=O)Nc2ccc(C)cc2C)C(=O)C1=O,4,3,-1,18,5
CCOC(=O)C(NC(=O)NCc1ccccc1OC)(OCC)C(F)(F)F (stereo not given),x,0,1,x,x
O=C(Nc1cccc(Cl)c1)Nc1cccc(Cl)c1,9,x,x,11,-3
CC(C)(C)C(=O)Nc1nc(=S)ss1,0,-6,66*,3,-2
CCOc1ccc(N(CC(=O)NC(C)CC)S(=O)(=O)c2c(C)noc2C)cc1 (stereo not given),6,2,-10,18,63*
Cc1sc2ncnc(NCC(C)(C)N3CCOCC3)c2c1C,5,-5,68*,-2,-1
Cc1ccc(C(=O)c2ccc([N+](=O)[O-])cc2)c(C)c1,3,-1,-4,15,-10
Cc1ccc(-c2nc(CS(=O)CC(=O)NCCN3CCCC3)c(C)o2)cc1 (stereo not given),5,3,-10,0,63*
O=C(c1cc2ccccn2n1)N1CCN(Cc2ccccc2)CC1,2,0,7,-7,54*
CC(/C=N/NC(=O)c1ccc(Br)cc1)=C\c1ccccc1,4,9,7,5,-16
CN1c2ccccc2C(O)=C(C(=S)Nc2ccccc2)S1(=O)=O,x,-3,7,14,-13
CCCN1CCC(NC(=S)Nc2ccc(C(=O)OCC)cc2)CC1,x,3,3,x,x
Cc1ccc(/C=C/C(=O)Nc2nnc(SCc3ccc(C#N)cc3)s2)o1,x,75,-16,x,x
COc1cccc2c1C(=O)O/C2=C/c1ccc2c(c1)OCO2,x,0,52*,-16,-10
CCn1cc(/C=N/N=C2\CCC3C4CCc5cc(O)ccc5C4CC[C@]23C)c(C)n1 (stereo not given in full),x,2,6,5,-13
Cc1sc2ncnc(N3CCN(CCOc4ccc(Cl)cc4)CC3)c2c1C,3,-9,99*,12,4
Nc1nc(-c2ccco2)c(-c2ccco2)s1,6,1,-5,-3,-7
Cc1ccc(SCCc2ccc(C)nc2)cc1,x,5,-4,x,x
COCCn1c(C)cc(C2=NNC(=Nc3ccccc3)SC2)c1C,-1,-3,39,-8,-11
CCOc1ccc(Br)cc1/C(C)=N\NC1=NCCN1,4,-6,84*,-9,-2
COc1ccc(-c2nc(CS(=O)CC(=O)NCc3ccc4c(c3)OCO4)c(C)o2)cc1 (stereo not given),8,-5,-6,3,-11
Cc1cnc(N)c2c(=O)oc3ccccc3c12,6,-3,-6,-18,52*
CCCNC(=O)Cn1cnc2sc(C(=O)N3CCN(CCC)CC3)c(C)c2c1=O,9,-2,-17,x,x
Cc1[nH]n(-c2cccc3ccccc23)c(=O)c1/C=N/c1sc2c(c1C#N)CCC2,x,-13,100*,11,-9
SMILES,Calb biofilm kill,Mac1 fbg enh,Mac1 fbg inh,PLK1 PBD inh,PLK1 inh
O=C(CSc1nnc(Nc2ccccc2)s1)Nc1ccc(S(=O)(=O)N2CCOCC2)cc1,6,-5,33,14,-3
Cc1cccc(N2CCN(C(=O)CSCc3c(C)noc3C)CC2)c1C,5,-9,99*,10,-10
Cc1ccc(-c2nc(CS(=O)CC(=O)NCCN3CCOCC3)c(C)o2)cc1 (stereo not given),2,2,3,-16,59*
Cc1[nH]n(-c2ccc(F)cc2)c(=O)c1/C=N/c1sc2c(c1C#N)CCCC2,x,-11,35,-18,10
CCOC(=O)N1CCN(C(=O)C2CCCN(Cc3nc(-c4ccc(Cl)cc4)oc3C)C2)CC1 (stereo not given),0,-6,70*,-7,9
CCOC(=O)C1CCC2(CC1)C(C#N)=C(N)Oc1n[nH]c(C)c12 (stereo not given),2,x,x,-14,70*
CCn1c2ccccc2c2nc3cc(S(=O)(=O)N4CCOCC4)ccc3nc21,3,-4,57*,14,6
O=C1c2ccccc2-c2onc3ccc(NCCCn4ccnc4)c1c23,7,31,7,35,68*
CC(=O)N/C(=C\c1ccccc1)C(=O)OCC(=O)N(C)C1CCCCC1,x,-3,-1,x,x
Cc1cc(C)c2nc3s/c(=C/c4ccccc4)c(=O)n3c2c1,x,-5,57*,14,-9
N#C/C(=C\c1ccc(Oc2ccc(C(F)(F)F)cc2[N+](=O)[O-])cc1)c1nc2ccccc2[nH]1,x,82*,3,14,-8
Cc1cccc(-n2nc3c(c2NC(=O)c2ccc(S(=O)(=O)N4CCOCC4)cc2)CSC3)c1C,-1,0,15,-20,10
COc1ccc(Cc2nc(C(=O)Nc3ccc(Cl)cc3)cs2)cc1,7,-8,97,-5,-2
CCCCc1ccc(Nc2ncnc3nc[nH]c23)cc1,-4,9,7,11,32
CC1(C)Oc2ccc3ccc(=O)oc3c2/C(=C/NC2CCCCC2)C1=O,6,x,x,26,-14
CCOC(=O)C1CCN(c2c(N(C)Cc3ccco3)c(=O)c2=O)CC1,22*,-2,-5,-2,-3
O=C(NCCCN1CCCCCC1)C1CC(=O)N(CCc2ccccc2)C1 (stereo not given),4,82*,-2,-3,34
CN1c2ccccc2C(O)=C(C(=S)Nc2ccc(F)c(Cl)c2)S1(=O)=O,x,-10,84*,-18,-18
Cc1nc(-c2cccnc2)sc1C(=O)Nc1ccc(Cl)cc1,x,x,x,-4,-8
Cc1cc(Br)cn2ccnc12,x,6,0,-21,-7
CC(NC(=O)Nc1nnc(C(F)(F)F)s1)(C(F)(F)F)C(F)(F)F,9,-7,99*,4,9
CC1SC(=NC(=O)C(C)N2C(=O)c3ccccc3C2=O)NC1=O (stereo not given),3,x,x,5,-12
CN(C1CCCCC1)S(=O)(=O)c1ccc(C(=O)O)cc1,25*,-4,-14,7,-18
COCCCNC(=O)c1sc2ncnc(N3CCc4ccccc4C3)c2c1C,6,x,x,-3,-6
COc1ccc(-c2cn3c4c(sc3n2)CCCC4)cc1,9,-4,55*,7,-36
SMILES,Calb biofilm kill,Mac1 fbg enh,Mac1 fbg inh,PLK1 PBD inh,PLK1 inh
Cc1cc(C(=O)Nc2sc3c(c2C#N)CCC(C(C)(C)C)C3)no1 (stereo not given),0,-7,-23,-1,-7
Cc1c(C(=O)Nc2ccncc2)sc2nc(-c3ccc(F)cc3)cn12,32*,14,32,x,x
COc1ccc(N(CN2C(=O)C3C4C=CC(C4)C3C2=O)C(=O)c2ccco2)cc1 (stereo not given),4,x,x,52*,1
CCN(CC)S(=O)(=O)c1ccc(OC)c(NC(=O)C(Cc2ccccc2)N2C(=O)c3ccccc3C2=O)c1 (stereo not given),x,6,2,x,x
COc1ccc(Cl)cc1NC(=O)C(C)N(C)Cc1ccc(C(F)(F)F)cc1 (stereo not given),x,-2,32,x,x
N#CC1=C(N)NC(SCC(=O)Nc2ccc(Br)cc2)=C(C#N)C12CCCCC2,x,-9,83*,-8,-2

# High-throughput results (PubChem BioAssay)
